Source: PubChem BioAssay AID1851 (National Center for Advancing Translational Sciences (NCATS), 2009)
Where “and” joins values, the source holds several entries; their conditions need not be identical. Equal values may be shown once. Out of some 16,000 compounds screened, about 2,600 (16%) were called active. Roughly 20% stayed inconclusive and do not appear here. Calls follow the shape of the dose curve; as a rule, active = well fitted curve in the direction sought with a large enough effect; inconclusive = small, poorly fitted or top-dose-only effect, or effect the other way; inactive = no such curve, though single readings can be large or run the other way. These entries were drawn from the full list.

Each compound was assayed against Cytochrome P450 2D6 (Homo sapiens) (UniProt P10635) (assay: Cytochrome panel assay with activity outcomes). Conditions: recombinant CYP, pro-luciferin dealkylation, luminescence, p450-cyp2d6; series mostly up to 57.1 µM; activity, negative = inhibition: at the top concentration.
Chain of Cytochrome P450 2D6 (Homo sapiens) (P10635 whole entry, looked up): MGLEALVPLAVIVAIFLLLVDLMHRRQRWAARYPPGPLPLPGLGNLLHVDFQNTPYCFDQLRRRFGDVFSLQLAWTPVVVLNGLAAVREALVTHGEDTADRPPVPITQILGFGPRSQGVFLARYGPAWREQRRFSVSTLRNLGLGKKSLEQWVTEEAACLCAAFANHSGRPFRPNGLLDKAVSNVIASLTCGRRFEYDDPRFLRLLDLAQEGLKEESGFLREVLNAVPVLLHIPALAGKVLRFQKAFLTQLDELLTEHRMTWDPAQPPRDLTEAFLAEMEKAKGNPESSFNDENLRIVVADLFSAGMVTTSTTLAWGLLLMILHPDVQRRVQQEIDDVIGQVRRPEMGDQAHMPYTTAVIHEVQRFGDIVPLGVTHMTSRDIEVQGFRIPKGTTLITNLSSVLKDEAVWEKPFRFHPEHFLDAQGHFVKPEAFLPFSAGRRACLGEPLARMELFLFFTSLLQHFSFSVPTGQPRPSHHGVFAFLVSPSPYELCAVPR
% is scaled to controls: 0 for no effect and ±100 for the full control effect.

Structure (SMILES) | activity, negative = inhibition | AC50
c1ccc(SCCc2ccncc2)cc1 |  | 2.82 µM (active) and 1.26 µM (active)
COc1ccc2nc(C)cc(SCC(=O)Nc3c(C)cc(C)cc3C)c2c1 | 4.42% (inactive) | 
COc1ccccc1Nc1nc(-c2sc(NC(=O)c3ccccc3)nc2C)cs1 | -0.255% (inactive) | 
c1cncc(-c2cc(-c3cc(-c4cccnc4)n[nH]3)[nH]n2)c1 | -12.7% [at 11.4 µM] (inactive) | 
O=c1c(-c2cccc(F)c2)nc2cncnc2n1Cc1ccccc1Cl | -3.25% (inactive) | 
N#Cc1ccc(-c2ccccc2)nc1SCC(=O)c1cccc(Cl)c1 | -11.5% (inactive) | 
CS(=O)(=O)c1ccc([C@H](O)[C@H](CO)NC(=O)C(Cl)Cl)cc1 | -2.23% [at 25.6 µM] (inactive) | 
COc1ccc(CNc2ncnc3ccc(-c4c(C)noc4C)cc23)c(OC)c1 |  | 15.8 µM (active)
OC1CC2CC[C@H](C1)N2CCCN1c2ccccc2Sc2ccc(Cl)cc21 (stereo partly specified) |  | 0.0631 µM (active)
C(=Nc1cnc2ccccc2c1)c1ccc2ccccc2n1 | 1.16% [at 11.4 µM] (inactive) | 
COc1cnc(-c2ccccn2)nc1Oc1ccc(Cl)c2ccccc12 | -13.3% (inactive) | 
Cc1cccnc1NC(=O)C12CCC(C)(C(=O)O1)C2(C)C (stereo unspecified) | 6.8% (inactive) | 
O=[N+]([O-])c1cc(F)c(N2CCOCC2)cc1N1CCCCC1 |  | 10 µM (active)
CCn1ncc(/C=C/C(=O)NCc2cn(C)nc2C)c1C | 12.8% (inactive) | 
Cc1nc(SCC(=O)c2ccc(F)cc2)c([N+](=O)[O-])[nH]1 |  | 10 µM (active)
CCCCn1nnnc1SCC(=O)N1CCCC1 | 1.31% (inactive) | 

Structure (SMILES) | activity, negative = inhibition | AC50
COc1ccccc1CNc1ccnc(-c2ccoc2)n1 |  | 15.8 µM (active)
CCOC(=O)Cc1csc(NC(=O)c2ccc(S(=O)(=O)N3CCCCC3)cc2)n1 | 1.88% (inactive) | 
COC(=O)C1=C(NC(=O)c2cccc(OC)c2)CCS1 | -19.5% (inactive) | 
CCn1c(SCC(=O)Nc2sc3c(c2C#N)CCC(C(C)(C)C)C3)nnc1-c1ccco1 (stereo unspecified) |  | inactive
Cn1cc(C(=O)c2cccc(Cl)c2Cl)cc1C(=O)O | 0.979% (inactive) | 
O=C(Nc1cccc(OC(=O)c2cccnc2)c1)c1cccnc1 | -10.6% (inactive) | 
c1ccc(Oc2cc(-c3ccccc3)ncn2)cc1 | 19.9% (inactive) | 
Cc1ccc(C2C(C=Nc3c(C)n(C)n(-c4ccccc4)c3=O)=C(c3ccccc3)Oc3ccccc32)cc1 (stereo unspecified) | 5.37% (inactive) | 
COC(=O)C1=C(NC(=O)c2cccs2)CCS1 | 12.9% (inactive) | 
Cc1noc(NS(=O)(=O)c2ccc(N/C=C\C(=O)c3ccc4c(c3)OCO4)cc2)c1C | -9.13% (inactive) | 
O=C(O)CC/C=C\CC[C@H]1[C@@H](N2CCCCC2)[C@@H](O)C[C@@H]1OCc1ccc(-c2ccccc2)cc1 | 10.6% (inactive) | 
CS(=O)(=O)Nc1c(O)ccc2c1CCC[C@H]2C1=NCCN1 | -10.4% (inactive) | 
COc1nc(/C(N)=N/O)nc(N2CCCCC2)n1 | 0.0215% (inactive) | 
C1COC(NC(C2CC2)C2CC2)=N1 |  | 0.398 µM (active)
CCN1C(=O)C2(SC(NC(C)=O)=NN2C(C)=O)c2cc(C)ccc21 (stereo unspecified) | 12.7% (inactive) | 
